In article PMC7862700, “An all-to-all approach to the identification of sequence-specific readers for epigenetic DNA modifications on cytosine”:

Legend:
Test in all cases: DAPPL (digital affinity profiling via proximity ligation, sequencing); 10 mM Tris-HCl pH 7.5, 50 mM NaCl, 1 mM DTT, 4% glycerol, room temperature, 30 min; GST-TFs on glutathione beads, 16-mer random dsDNA library, 0.1% formaldehyde crosslink after washing; high values mean tight binding
FLI1 = biological target: T1, FLI1 (Homo sapiens, UniProt Q01543 1-452); conditions: protein: recombinant; tags: N-terminal GST; dsDNA, one strand shown
T1 sequence: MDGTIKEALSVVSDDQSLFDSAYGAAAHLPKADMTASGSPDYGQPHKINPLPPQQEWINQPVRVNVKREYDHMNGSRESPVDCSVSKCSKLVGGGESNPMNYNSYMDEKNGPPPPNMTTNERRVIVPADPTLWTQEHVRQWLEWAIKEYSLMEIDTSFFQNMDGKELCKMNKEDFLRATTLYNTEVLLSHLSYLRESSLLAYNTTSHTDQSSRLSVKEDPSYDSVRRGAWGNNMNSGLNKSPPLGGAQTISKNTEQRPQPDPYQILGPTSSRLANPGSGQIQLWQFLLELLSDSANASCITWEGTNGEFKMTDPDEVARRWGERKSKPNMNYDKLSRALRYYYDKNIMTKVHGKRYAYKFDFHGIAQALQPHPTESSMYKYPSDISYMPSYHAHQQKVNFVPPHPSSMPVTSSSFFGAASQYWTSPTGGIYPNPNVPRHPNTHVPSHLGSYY
Procedure, shortened: (§1)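 After expression in yeast as GST fusions, human transcription factors were bound to glutathione beads, DNA-barcoded and mixed with a tag-only sample. The pools were incubated with 200 nmole of a 16-mer random double-stranded DNA library in Tris/NaCl/DTT/glycerol buffer (30 min, room temperature), washed and crosslinked with 0.1% formaldehyde. Proximity ligation with BsaI/T4 ligase ran for 1 h at 37 °C, before PCR amplification and sequencing on an Illumina NextSeq500. Binding signal is a hexamer's read frequency for a factor divided by its frequency for the tag-only sample.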

ELK1 = biological target: T2, ELK1 (Homo sapiens, UniProt P19419 1-428); conditions: protein: recombinant; tags: N-terminal GST; dsDNA, one strand shown
T2 sequence: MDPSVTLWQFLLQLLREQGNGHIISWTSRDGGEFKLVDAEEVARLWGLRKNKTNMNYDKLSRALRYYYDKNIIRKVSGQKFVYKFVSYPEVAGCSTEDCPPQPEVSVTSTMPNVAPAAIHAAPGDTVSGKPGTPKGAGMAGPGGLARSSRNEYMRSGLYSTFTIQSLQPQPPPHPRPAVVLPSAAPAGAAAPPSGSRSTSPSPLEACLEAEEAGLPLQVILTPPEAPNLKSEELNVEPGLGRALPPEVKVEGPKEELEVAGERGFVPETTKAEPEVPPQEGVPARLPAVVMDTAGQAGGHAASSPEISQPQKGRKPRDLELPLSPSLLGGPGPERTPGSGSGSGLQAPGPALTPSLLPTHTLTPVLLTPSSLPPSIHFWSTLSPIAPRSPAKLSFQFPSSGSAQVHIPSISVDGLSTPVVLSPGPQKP
Procedure, shortened: as §1

GABPA = biological target: T3, GABPA (Homo sapiens, UniProt Q06546 1-454); conditions: protein: recombinant; tags: N-terminal GST; dsDNA, one strand shown
T3 sequence: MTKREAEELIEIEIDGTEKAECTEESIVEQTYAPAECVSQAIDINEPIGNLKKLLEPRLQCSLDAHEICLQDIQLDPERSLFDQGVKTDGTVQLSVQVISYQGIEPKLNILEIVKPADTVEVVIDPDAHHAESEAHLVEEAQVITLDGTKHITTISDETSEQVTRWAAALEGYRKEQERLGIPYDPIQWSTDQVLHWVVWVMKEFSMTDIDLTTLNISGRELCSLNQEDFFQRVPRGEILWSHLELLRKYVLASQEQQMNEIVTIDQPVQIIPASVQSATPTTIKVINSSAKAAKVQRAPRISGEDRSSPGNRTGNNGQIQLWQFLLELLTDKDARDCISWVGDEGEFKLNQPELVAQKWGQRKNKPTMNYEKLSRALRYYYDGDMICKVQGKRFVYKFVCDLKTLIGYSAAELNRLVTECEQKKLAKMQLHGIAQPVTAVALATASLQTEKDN
Procedure, shortened: as §1

ERG = biological target: T4, ERG (Homo sapiens, UniProt P11308 1-479); conditions: protein: recombinant; tags: N-terminal GST; dsDNA, one strand shown
T4 sequence: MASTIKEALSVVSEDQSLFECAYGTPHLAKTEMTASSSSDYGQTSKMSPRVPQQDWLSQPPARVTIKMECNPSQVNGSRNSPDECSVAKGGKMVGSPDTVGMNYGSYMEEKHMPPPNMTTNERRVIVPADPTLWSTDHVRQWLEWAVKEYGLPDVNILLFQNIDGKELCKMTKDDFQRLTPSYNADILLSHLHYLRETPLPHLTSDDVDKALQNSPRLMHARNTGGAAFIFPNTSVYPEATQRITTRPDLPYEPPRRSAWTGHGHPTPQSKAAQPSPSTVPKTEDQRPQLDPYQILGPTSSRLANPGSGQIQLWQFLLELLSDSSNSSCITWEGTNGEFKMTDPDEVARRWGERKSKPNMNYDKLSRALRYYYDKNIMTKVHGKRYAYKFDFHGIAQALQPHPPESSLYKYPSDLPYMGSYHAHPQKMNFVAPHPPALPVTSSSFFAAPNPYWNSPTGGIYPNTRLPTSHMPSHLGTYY
Procedure, shortened: as §1

ELF1 = ELF1 (Homo sapiens, UniProt P32519 1-619); conditions: protein: recombinant; tags: N-terminal GST; dsDNA, one strand shown
ELF1, sequence (P32519 whole entry): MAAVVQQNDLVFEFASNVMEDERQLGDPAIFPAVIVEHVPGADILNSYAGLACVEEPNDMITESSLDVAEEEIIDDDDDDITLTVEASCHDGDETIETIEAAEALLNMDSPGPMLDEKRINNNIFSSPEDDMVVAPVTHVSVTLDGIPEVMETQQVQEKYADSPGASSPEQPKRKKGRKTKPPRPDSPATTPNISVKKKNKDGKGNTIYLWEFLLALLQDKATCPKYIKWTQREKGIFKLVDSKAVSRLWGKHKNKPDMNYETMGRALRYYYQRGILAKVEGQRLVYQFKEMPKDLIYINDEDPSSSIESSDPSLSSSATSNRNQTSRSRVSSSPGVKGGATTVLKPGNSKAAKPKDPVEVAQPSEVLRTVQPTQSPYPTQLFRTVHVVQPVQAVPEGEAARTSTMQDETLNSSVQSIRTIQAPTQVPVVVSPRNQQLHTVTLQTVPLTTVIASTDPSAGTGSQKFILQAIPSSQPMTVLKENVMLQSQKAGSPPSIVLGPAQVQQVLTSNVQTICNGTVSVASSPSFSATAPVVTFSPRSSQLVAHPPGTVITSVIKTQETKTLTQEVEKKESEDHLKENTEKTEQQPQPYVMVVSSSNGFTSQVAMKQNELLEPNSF
Procedure, shortened: as §1

EHF = biological target: T5, EHF (Homo sapiens, UniProt Q9NZC4 1-300); conditions: protein: recombinant; tags: N-terminal GST; dsDNA, one strand shown
T5 sequence: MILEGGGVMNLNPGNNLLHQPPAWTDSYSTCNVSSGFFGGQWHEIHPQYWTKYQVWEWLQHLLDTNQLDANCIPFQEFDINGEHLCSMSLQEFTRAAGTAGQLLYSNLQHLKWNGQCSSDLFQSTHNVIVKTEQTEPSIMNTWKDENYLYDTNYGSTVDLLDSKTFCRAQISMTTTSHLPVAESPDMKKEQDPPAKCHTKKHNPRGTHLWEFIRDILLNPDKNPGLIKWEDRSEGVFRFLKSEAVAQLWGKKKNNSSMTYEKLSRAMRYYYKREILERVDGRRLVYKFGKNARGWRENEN
Procedure, shortened: as §1

SPI1 = SPI1 (Homo sapiens, UniProt P17947 1-270); conditions: protein: recombinant; tags: N-terminal GST; dsDNA, one strand shown
Procedure, shortened: as §1

SPIB = SPIB (Homo sapiens, UniProt Q01892 1-262); conditions: protein: recombinant; tags: N-terminal GST; dsDNA, one strand shown
SPIB, sequence (Q01892 whole entry): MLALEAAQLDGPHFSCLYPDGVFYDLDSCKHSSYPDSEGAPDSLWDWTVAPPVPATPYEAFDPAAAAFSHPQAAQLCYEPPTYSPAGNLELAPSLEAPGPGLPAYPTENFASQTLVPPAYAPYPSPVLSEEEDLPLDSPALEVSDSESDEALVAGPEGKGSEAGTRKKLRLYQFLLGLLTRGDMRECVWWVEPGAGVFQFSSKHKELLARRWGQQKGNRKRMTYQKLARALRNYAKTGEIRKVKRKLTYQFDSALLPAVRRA
Procedure, shortened: as §1

ELK3 = biological target: T6, ELK3 (Homo sapiens, UniProt P41970 1-407); conditions: protein: recombinant; tags: N-terminal GST; dsDNA, one strand shown
T6 sequence: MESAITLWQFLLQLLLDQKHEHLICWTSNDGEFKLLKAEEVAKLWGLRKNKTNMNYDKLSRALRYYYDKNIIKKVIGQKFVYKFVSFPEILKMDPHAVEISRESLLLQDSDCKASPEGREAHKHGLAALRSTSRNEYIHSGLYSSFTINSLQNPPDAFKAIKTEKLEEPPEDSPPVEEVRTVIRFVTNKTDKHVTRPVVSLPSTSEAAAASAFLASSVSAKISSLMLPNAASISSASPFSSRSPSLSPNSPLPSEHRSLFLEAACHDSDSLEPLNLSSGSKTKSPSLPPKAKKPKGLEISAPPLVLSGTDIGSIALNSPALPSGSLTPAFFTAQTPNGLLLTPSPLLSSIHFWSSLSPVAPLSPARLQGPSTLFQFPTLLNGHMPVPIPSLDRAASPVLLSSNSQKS
Procedure, shortened: as §1

FEV = biological target: T7, FEV (Homo sapiens, UniProt Q99581 1-238); conditions: protein: recombinant; tags: N-terminal GST; dsDNA, one strand shown
T7 sequence: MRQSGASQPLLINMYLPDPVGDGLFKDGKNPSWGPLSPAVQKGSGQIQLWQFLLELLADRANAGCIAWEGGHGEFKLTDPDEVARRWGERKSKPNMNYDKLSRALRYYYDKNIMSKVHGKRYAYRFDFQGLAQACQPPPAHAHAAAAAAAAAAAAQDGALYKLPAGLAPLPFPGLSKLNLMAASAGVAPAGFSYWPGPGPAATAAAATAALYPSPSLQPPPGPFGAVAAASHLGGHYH
Procedure, shortened: as §1

ETV5 = ETV5 (Homo sapiens, UniProt P41161 1-510); conditions: protein: recombinant; tags: N-terminal GST; dsDNA, one strand shown
ETV5, sequence (P41161 whole entry): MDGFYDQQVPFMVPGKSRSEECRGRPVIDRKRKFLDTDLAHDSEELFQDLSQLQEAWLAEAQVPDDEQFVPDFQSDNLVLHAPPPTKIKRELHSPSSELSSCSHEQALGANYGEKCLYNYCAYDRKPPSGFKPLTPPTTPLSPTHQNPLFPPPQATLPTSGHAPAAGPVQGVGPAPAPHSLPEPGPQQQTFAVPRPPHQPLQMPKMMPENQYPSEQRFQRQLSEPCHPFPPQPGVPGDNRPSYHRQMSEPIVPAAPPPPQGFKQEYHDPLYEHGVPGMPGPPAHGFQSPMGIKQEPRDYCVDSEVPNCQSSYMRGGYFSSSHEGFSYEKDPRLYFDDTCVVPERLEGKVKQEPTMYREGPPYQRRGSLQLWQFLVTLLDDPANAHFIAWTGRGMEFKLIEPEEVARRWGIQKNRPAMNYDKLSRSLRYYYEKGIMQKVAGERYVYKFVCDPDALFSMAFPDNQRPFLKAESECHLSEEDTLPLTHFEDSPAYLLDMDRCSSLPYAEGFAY
Procedure, shortened: as §1

HSF1 = HSF1 (Homo sapiens, UniProt Q00613 1-529); conditions: protein: recombinant; tags: N-terminal GST; chain copies: 3; dsDNA, one strand shown
HSF1, sequence (Q00613 whole entry): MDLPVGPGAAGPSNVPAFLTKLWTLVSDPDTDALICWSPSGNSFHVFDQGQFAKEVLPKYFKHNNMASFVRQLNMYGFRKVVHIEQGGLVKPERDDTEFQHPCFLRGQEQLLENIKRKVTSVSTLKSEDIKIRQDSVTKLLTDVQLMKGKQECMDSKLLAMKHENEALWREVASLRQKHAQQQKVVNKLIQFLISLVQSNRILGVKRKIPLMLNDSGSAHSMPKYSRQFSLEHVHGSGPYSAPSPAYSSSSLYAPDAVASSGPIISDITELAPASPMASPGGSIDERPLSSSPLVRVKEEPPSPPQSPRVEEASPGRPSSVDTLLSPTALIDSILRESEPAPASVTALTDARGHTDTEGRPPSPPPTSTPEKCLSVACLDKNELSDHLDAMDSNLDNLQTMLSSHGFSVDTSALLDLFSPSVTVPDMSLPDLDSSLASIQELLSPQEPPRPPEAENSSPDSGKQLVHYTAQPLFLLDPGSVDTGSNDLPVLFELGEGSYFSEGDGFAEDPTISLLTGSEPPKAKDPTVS
Procedure, shortened: as §1

SPIC = biological target: T8, SPIC (Homo sapiens, UniProt Q8N5J4 1-248); conditions: protein: recombinant; tags: N-terminal GST; dsDNA, one strand shown
T8 sequence: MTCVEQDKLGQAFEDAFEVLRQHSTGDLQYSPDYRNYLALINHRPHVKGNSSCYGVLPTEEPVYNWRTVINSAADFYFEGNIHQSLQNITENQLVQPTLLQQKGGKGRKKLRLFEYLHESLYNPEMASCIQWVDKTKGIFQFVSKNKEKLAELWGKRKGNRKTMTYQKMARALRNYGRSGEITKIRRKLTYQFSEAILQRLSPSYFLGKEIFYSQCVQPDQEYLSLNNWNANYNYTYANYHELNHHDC
Procedure, shortened: as §1

ELF4 = ELF4 (Homo sapiens, UniProt Q99607 1-663); conditions: protein: recombinant; tags: N-terminal GST; dsDNA, one strand shown
ELF4, sequence (Q99607 whole entry): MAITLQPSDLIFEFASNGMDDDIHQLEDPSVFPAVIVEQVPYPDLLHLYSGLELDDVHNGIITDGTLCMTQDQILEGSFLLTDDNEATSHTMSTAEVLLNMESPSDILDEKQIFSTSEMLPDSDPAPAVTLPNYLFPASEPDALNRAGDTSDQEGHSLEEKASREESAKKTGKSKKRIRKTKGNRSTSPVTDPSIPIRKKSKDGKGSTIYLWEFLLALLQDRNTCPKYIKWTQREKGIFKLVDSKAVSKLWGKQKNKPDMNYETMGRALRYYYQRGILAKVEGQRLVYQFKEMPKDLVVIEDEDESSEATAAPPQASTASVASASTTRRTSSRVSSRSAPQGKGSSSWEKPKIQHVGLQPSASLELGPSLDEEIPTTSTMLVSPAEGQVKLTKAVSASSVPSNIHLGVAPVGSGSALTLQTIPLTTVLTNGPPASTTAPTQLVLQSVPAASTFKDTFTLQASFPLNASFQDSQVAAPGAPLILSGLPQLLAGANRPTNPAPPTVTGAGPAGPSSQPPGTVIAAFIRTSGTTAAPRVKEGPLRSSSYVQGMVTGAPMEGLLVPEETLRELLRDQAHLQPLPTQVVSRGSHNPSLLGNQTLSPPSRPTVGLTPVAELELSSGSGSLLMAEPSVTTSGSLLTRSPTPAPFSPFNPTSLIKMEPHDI
Procedure, shortened: as §1

ELK4 = biological target: T9, ELK4 (Homo sapiens, UniProt P28324-2 1-405); conditions: protein: recombinant; tags: N-terminal GST; dsDNA, one strand shown
T9 sequence: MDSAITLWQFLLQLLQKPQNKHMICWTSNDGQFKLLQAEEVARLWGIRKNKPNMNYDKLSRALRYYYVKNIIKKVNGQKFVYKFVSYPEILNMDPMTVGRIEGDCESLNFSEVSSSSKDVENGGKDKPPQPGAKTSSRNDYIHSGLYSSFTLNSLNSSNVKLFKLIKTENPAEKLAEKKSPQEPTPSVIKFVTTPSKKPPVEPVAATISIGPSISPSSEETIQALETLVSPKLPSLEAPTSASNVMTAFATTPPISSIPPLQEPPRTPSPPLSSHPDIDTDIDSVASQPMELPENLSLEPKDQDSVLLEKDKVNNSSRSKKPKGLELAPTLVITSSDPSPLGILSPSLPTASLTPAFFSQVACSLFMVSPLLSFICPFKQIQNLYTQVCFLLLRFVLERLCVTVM
Procedure, shortened: as §1

ETV2 = biological target: T10, ETV2 (Homo sapiens, UniProt O00321 1-342); conditions: protein: recombinant; tags: N-terminal GST; dsDNA, one strand shown
T10 sequence: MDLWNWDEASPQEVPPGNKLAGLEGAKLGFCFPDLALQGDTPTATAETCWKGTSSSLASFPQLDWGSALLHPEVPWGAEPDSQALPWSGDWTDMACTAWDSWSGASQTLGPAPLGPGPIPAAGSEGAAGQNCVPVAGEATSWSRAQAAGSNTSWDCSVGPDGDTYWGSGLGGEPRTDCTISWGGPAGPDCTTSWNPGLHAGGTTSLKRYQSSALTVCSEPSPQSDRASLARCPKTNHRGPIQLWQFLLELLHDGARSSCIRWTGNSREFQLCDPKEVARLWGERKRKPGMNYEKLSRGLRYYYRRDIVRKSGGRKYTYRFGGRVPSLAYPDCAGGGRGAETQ
Procedure, shortened: as §1

ELF3 = biological target: T11, ELF3 (Homo sapiens, UniProt P78545 1-371); conditions: protein: recombinant; tags: N-terminal GST; dsDNA, one strand shown
T11 sequence: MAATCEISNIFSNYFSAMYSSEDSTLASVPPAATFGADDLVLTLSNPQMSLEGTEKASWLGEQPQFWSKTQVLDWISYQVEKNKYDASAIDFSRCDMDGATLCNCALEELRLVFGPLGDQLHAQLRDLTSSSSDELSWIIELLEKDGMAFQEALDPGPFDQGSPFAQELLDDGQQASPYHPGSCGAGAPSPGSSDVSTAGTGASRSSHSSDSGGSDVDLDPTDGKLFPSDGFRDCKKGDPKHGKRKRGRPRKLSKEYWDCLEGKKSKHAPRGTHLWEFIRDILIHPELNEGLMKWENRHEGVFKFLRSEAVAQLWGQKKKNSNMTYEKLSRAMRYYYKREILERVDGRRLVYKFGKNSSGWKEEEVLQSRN
Procedure, shortened: as §1

CRX = CRX (Homo sapiens, UniProt O43186 1-299); conditions: protein: recombinant; tags: N-terminal GST; dsDNA, one strand shown
CRX, sequence (O43186 whole entry): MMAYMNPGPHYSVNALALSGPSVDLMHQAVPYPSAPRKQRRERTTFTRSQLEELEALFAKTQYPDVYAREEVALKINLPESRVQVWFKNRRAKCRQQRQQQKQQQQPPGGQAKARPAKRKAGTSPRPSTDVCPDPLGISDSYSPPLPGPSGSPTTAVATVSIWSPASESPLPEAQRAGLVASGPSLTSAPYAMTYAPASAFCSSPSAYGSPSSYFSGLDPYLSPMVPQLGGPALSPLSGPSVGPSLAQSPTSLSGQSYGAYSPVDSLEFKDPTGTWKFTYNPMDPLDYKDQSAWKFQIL
Procedure, shortened: as §1

ETV1 = ETV1 (Homo sapiens, UniProt P50549 1-477); conditions: protein: recombinant; tags: N-terminal GST; dsDNA, one strand shown
ETV1, sequence (P50549 whole entry): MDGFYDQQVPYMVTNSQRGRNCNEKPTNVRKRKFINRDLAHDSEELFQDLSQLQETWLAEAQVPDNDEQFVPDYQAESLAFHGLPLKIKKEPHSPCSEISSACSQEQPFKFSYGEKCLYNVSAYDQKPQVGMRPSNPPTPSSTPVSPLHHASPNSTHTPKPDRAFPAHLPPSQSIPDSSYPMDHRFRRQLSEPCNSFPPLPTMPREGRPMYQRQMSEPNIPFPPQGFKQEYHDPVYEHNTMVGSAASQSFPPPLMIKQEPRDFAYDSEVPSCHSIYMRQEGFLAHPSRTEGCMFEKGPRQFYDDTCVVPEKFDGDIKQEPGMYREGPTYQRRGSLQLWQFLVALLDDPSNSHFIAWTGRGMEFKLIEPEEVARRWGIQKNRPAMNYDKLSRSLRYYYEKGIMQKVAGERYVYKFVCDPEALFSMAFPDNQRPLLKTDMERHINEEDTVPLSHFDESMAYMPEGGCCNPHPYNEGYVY
Procedure, shortened: as §1

Sequence: TTCACC
- binding signal (FLI1): 1.35 fold enrichment (6-mer frequency, TF over GST control)
- binding signal (ELK1): 1.39 fold enrichment (6-mer frequency, TF over GST control)
- binding signal (GABPA): 1.34 fold enrichment (6-mer frequency, TF over GST control)
- binding signal (ERG): 1.38 fold enrichment (6-mer frequency, TF over GST control)
- binding signal (ELF1): 1.39 fold enrichment (6-mer frequency, TF over GST control)
- binding signal (EHF): 1.19 fold enrichment (6-mer frequency, TF over GST control)
- binding signal (SPI1): 1.4 fold enrichment (6-mer frequency, TF over GST control)
- binding signal (SPIB): 1.28 fold enrichment (6-mer frequency, TF over GST control)
- binding signal (ELK3): 1.32 fold enrichment (6-mer frequency, TF over GST control)
- binding signal (FEV): 1.39 fold enrichment (6-mer frequency, TF over GST control)
- binding signal (ETV5): 1.33 fold enrichment (6-mer frequency, TF over GST control)
- binding signal (HSF1): 1.14 fold enrichment (6-mer frequency, TF over GST control)
- binding signal (SPIC): 1.34 fold enrichment (6-mer frequency, TF over GST control)
- binding signal (ELF4): 1.44 fold enrichment (6-mer frequency, TF over GST control)
- binding signal (ELK4): 1.36 fold enrichment (6-mer frequency, TF over GST control)
- binding signal (ETV2): 1.36 fold enrichment (6-mer frequency, TF over GST control)
- binding signal (ELF3): 1.57 fold enrichment (6-mer frequency, TF over GST control)
- binding signal (CRX): 1.17 fold enrichment (6-mer frequency, TF over GST control)
- binding signal (ETV1): 1.4 fold enrichment (6-mer frequency, TF over GST control)
